The list is not random: actives were taken first. Their share in the collection is about 9%.
HP1b binding inh: blocks HP1-beta chromodomain binding to methylated histone tails. P83916. AlphaScreen HP1-beta / biotin-H3K9me3 peptide binding. Potency, µM (series often up to 114 µM), usual class: inhibitors. actives 0.56% (n = 390,000). AID 540317; also: nearly all actives have a fitted effect of over 70% in size
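AlphaScreen: HP1-beta (50 nM) preformed 30 min with biotin-H3(1-18)K9me3 peptide (50 nM) in PBS pH 7.4, 0.01% Tween-20. Compound added for 30 min at RT, then streptavidin donor/nickel chelate acceptor beads (10 ug/mL) for 30 min.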
G9a block: G9a (human) methyltransferase inhibition; Q96KQ7; G9a H3K9 monomethylation, AlphaScreen, 2 h; Potency, µM (series often up to 102 µM), hits mostly inhibitors; actives 8.8% (n = 350,000); also: nearly all actives have a fitted effect of over 75% in size
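Step 1: enzyme (final 20 nM) with compound, 15 min RT. Step 2: substrate peptide 500 nM and SAM 20 uM, 2 h RT. Step 3: anti-H3K9me1 antibody and AlphaScreen beads, 10 min, then plate read.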
BAZ2B inh: BAZ2B (human) inhibition; actives 4.4% (n = 360,000); Potency, µM (doses to about 114 µM), most hits filed as inhibitors; AlphaScreen BAZ2B-H3K14Ac peptide displacement; Q9UIF8; also: nearly all actives have a fitted effect of over 60% in size
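Compounds, titrated to a top concentration of 110 uM, were incubated 30 min at room temperature with preformed BAZ2B/acetyl-K14 H3 peptide complex (50 nM each). Proximity signal was measured by AlphaScreen after 20 min with beads.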
JMJD2A Tudor inh: inhibitors of human JMJD2A Tudor domain; actives 4.4% (n = 390,000); Potency, µM (doses to about 114 µM), usual class: inhibitors; O75164; AlphaScreen JMJD2A-Tudor / H3K4me3 peptide binding; also: nearly all actives have a fitted effect of over 50% in size
Target sequence (O75164 whole entry, looked up, the tested form may be a part): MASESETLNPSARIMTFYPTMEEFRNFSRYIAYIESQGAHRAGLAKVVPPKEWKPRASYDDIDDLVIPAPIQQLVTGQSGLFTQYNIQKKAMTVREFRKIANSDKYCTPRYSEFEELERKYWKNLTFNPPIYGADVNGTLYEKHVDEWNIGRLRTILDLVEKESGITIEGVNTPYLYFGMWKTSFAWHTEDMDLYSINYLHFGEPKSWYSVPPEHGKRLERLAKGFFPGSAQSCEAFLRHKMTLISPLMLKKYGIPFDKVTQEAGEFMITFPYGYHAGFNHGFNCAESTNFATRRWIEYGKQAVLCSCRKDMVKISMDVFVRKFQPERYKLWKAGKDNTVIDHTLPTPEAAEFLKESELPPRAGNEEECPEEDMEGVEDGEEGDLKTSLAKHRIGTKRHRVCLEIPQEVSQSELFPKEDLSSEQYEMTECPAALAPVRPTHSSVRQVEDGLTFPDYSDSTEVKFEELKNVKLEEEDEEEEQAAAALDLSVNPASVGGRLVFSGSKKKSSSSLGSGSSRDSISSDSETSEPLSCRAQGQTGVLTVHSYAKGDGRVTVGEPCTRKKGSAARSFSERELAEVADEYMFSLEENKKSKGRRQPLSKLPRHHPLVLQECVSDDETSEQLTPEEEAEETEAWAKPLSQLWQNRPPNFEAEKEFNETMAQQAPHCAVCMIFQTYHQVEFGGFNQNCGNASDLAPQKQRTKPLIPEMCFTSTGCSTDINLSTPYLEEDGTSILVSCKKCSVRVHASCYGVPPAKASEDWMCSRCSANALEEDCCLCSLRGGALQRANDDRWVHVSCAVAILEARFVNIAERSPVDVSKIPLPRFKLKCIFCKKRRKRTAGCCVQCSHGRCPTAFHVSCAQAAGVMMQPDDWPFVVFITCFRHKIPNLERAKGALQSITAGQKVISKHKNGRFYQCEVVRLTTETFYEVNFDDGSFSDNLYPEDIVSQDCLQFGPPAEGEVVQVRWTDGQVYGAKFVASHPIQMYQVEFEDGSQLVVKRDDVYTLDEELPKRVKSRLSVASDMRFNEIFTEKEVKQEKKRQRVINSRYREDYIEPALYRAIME
12-LOX inh: inhibitors of human 12S-lipoxygenase ALOX12 | P18054 | purified 12hLO, xylenol orange hydroperoxide absorbance | Potency, µM (highest dose often 108 µM), usual class: inhibitors | actives 1.1% (n = 580,000)
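Purified human 12hLO at 150 nM in 25 mM Hepes, 0.01% Triton X-100, pH 7.0, preincubated 15 min at room temperature with compound. Reaction started with 40 uM arachidonic acid, 30 min at room temperature. Hydroperoxide measured by Fe-xylenol orange, 573/405 nm absorbance ratio.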
PLK1 PBD inh: blocks phosphopeptide binding to human PLK1 polo-box domain | P53350 | Plk1 PBD binding of FITC phosphopeptide, fluorescence polarization | Potency, µM, usual class: inhibitors | actives 2.8% (n = 360,000); also: series mostly up to about 57 µM; nearly all actives have a fitted effect of over 65% in size
Of the large screens only hits and unclear results are named; the others gave an inactive call; ! = not active in a repeat. Calls follow the shape of the dose curve; as a rule, active = well fitted curve in the direction sought with a large enough effect; inconclusive = small, poorly fitted or top-dose-only effect, or another doubt; inactive = no such curve, though single readings can be large; an effect the other way counts as inactive or inconclusive.

Cc1ccc2nc(N(CCN(C)C)C(=O)c3ccc4ccccc4c3)sc2c1	G9a block 40µM, BAZ2B inh inconclusive, JMJD2A Tudor inh 45µM (no result: 12-LOX inh)
O=C(Nc1ccc(C(=O)O)cc1)/C(=C\c1ccco1)NC(=O)c1ccccc1Cl	HP1b binding inh inconclusive, BAZ2B inh inconclusive, 12-LOX inh inconclusive
Cc1ccccc1NNC(=O)C(=O)NNc1ccccc1C	HP1b binding inh inconclusive, G9a block inconclusive, BAZ2B inh 50.1µM, JMJD2A Tudor inh 17.8µM, 12-LOX inh inconclusive
O=C(Nc1ccccc1F)C(=O)c1cn(CC(=O)N2CCCCC2)c2ccccc12	none
COCCNC(=O)C(NC(=O)c1ccccc1F)C1CCN(C(=O)c2ccccc2F)CC1 (configuration not stated)	none (no result: HP1b binding inh, G9a block, BAZ2B inh, JMJD2A Tudor inh, PLK1 PBD inh)
CCOc1ccccc1NC(=O)c1cc2ccccc2o1	none (no result: HP1b binding inh, G9a block, BAZ2B inh, JMJD2A Tudor inh)
Cc1cccc(OCc2n[nH]c(=S)n2C2CCCCC2)c1	G9a block 1.8µM, JMJD2A Tudor inh inconclusive, 12-LOX inh inconclusive
CCOc1ccccc1NC(=O)c1nc[nH]c1C(=O)Nc1ccccc1OCC	G9a block 13µM, BAZ2B inh 56µM (no result: 12-LOX inh)
CCN1CCSc2ccc(C(=O)NCc3ccccc3F)cc21	JMJD2A Tudor inh inconclusive, 12-LOX inh inconclusive (no result: G9a block)
CCC(=O)Oc1c(Sc2ccc(Cl)cc2)c(C)nn1-c1ccccc1	G9a block 2.8µM, 12-LOX inh 16µM (no result: PLK1 PBD inh)
Cc1cc(NC(=O)COc2ccc3oc4ccccc4c3c2)no1	PLK1 PBD inh 29.9µM
O=S(=O)(c1ccccc1)c1nc(-c2ccco2)oc1N1CCCCCC1	HP1b binding inh 8.91µM, G9a block inconclusive, BAZ2B inh 39.8µM, 12-LOX inh inconclusive, PLK1 PBD inh 7.52µM
CCCNC(=O)Cc1c(OC)ccc2cc(Br)ccc12	HP1b binding inh inconclusive, PLK1 PBD inh inconclusive
Cc1ccc(NC2CCCN(C(=O)CCN3CCCCO3)C2)cc1C (configuration not stated)	G9a block 31.6µM
Nc1nc(N)nc(-c2ccccn2)n1	BAZ2B inh 20µM, JMJD2A Tudor inh 50µM
Cc1ccc(C2C=C(c3ccccc3)Nc3nc(NS(C)(=O)=O)nn32)cc1 (configuration not stated)	G9a block 20µM, 12-LOX inh inconclusive (no result: PLK1 PBD inh)
CCOc1cc(C#N)c(NC(=O)Cn2nnc3ccccc32)cc1OCC	none
Fc1ccc(-n2c(Cc3cccs3)n[nH]c2=S)cc1Cl	G9a block 1.78µM
O=C(CCCOc1ccc(Cl)cc1Cl)n1nnc2ccccc21	12-LOX inh inconclusive, PLK1 PBD inh 8.4µM
O=C(CN1C(=O)NC(Cc2c[nH]c3ccccc23)C1=O)NCCc1ccccc1 (configuration not stated)	none
COCCNc1nc(-c2ccc(OC)cc2)c(-c2ccc(OC)cc2)s1	G9a block inconclusive, BAZ2B inh 71µM, JMJD2A Tudor inh inconclusive, PLK1 PBD inh inconclusive
O=C(O)/C=C/C(=O)Nc1ccc(C(=O)c2ccccc2)cc1	none
O=C(Nc1ccc(C(=O)O)cc1)/C(=C\c1ccco1)NC(=O)c1ccccc1	none (no result: G9a block)
COc1ccc(C)c2sc(N(CCN(C)C)C(=O)/C=C/c3cccs3)nc12	BAZ2B inh 35µM, JMJD2A Tudor inh inconclusive (no result: G9a block)
CCC(=O)Nc1ccc(C(=O)NCc2ccccn2)cc1	none
NC(=O)c1ccccc1Nc1nc2nc3ccccc3c(=O)n2cc1Br	BAZ2B inh inconclusive (no result: G9a block, 12-LOX inh)
CCN(CC)c1ccc(NS(=O)(=O)c2ccc(-c3coc(C)n3)cc2)c(C)c1	HP1b binding inh inconclusive, G9a block 11.2µM, BAZ2B inh 12.6µM, JMJD2A Tudor inh 25.1µM, 12-LOX inh inconclusive (no result: PLK1 PBD inh)
COc1cc(/C=C/c2ccc(O)cc2)cc(OC)c1	12-LOX inh inconclusive
CCc1ccc2c(c1)-c1ccccc1S(=O)(=O)N2CC(=O)N1CCCCC1	none (no result: PLK1 PBD inh)
CCOc1cc(CNc2ccccc2)cc(Br)c1OCc1ccccc1F	none
CCOC(=O)c1ccc(NC(=S)NCCC2=CCCCC2)cc1	12-LOX inh 40µM
CCOC(=O)c1c(C)nc(C)c(C(=O)OCC)c1-c1ccc(O)c(OC)c1	HP1b binding inh inconclusive, G9a block 8.9µM, 12-LOX inh inconclusive, PLK1 PBD inh 6.7µM
Cc1ccccc1-c1nc(CS(=O)(=O)CC(=O)NCc2ccc3c(c2)OCO3)c(C)o1	G9a block 50µM
CC(SCc1cn2cc(Cl)ccc2n1)C(=O)O (configuration not stated)	G9a block inconclusive, JMJD2A Tudor inh 50.1µM
O=C(NCn1ccc(=O)[nH]c1=S)c1ccccc1	G9a block 56µM
CCS(=O)(=O)c1ccc(-c2csc(-c3ccccc3Cl)n2)c(Cl)c1Cl	12-LOX inh inconclusive, PLK1 PBD inh inconclusive
COc1ccc(C(=O)Nc2ccc(/C(C)=N/NC(=O)c3ccncc3)cc2)cc1	G9a block 22µM, BAZ2B inh 50µM (no result: HP1b binding inh, JMJD2A Tudor inh, PLK1 PBD inh)
COc1ccc(C(=O)Nc2ccccc2C(=O)Nc2ccncc2)cc1	G9a block 45µM, BAZ2B inh inconclusive
O=C(c1cc(-c2ccccc2Cl)nc2ccccc12)N1CCCC1	none (no result: HP1b binding inh, G9a block, BAZ2B inh, JMJD2A Tudor inh, PLK1 PBD inh)
CCOC(=O)c1nc(Nc2ccc(N3CCOCC3)cc2)c2ccccc2n1	none
CCOC(=O)C1=C(C)OC(n2cccc2)=C(C#N)C1c1cc(OC)ccc1OC (configuration not stated)	none (no result: HP1b binding inh, G9a block, BAZ2B inh, JMJD2A Tudor inh, PLK1 PBD inh)
Cc1ccc(-c2csc(NC(=O)c3ccco3)n2)cc1C	none (no result: G9a block)
COc1ccc(NC(=O)CN2CCN(CC(=O)Nc3ccccc3F)CC2)c(OC)c1	G9a block 31.6µM!
C#CCOCCOCCOCCNc1nc(N2CCN(C(=O)CCCCCCCCCCNC(=O)[C@@H](CCSC)n3cc(CCO)nn3)CC2)nc(N2CCN(C(=O)CCCCCCCCCCNC(=O)[C@@H]([C@H](C)O)n3cc(C)nn3)CC2)n1	BAZ2B inh inconclusive
Cc1[nH][nH]c(=O)c1[C@@H](c1ccccc1[N+](=O)[O-])C(C#N)C#N	G9a block inconclusive, PLK1 PBD inh 24µM
NC(=O)C1CCN(C(=O)CN2C(=O)c3ccccc3S2(=O)=O)CC1	none
C[N+]1(CCCCCCC(=O)/C=N/O)CCCCCC1	G9a block 14µM
COc1cc(C(=O)OCC(=O)c2cc(C)n(CC3CCCO3)c2C)cc(OC)c1C (configuration not stated)	G9a block inconclusive, BAZ2B inh 50µM, JMJD2A Tudor inh 45µM
CCn1nc(C(=O)OCC(=O)NC(C)C)c2ccccc2c1=O	JMJD2A Tudor inh inconclusive, PLK1 PBD inh 19µM
CC(=O)N1c2c(ccc3ccccc23)C(C)CC12CCCCC2 (configuration not stated)	12-LOX inh inconclusive
CC1=NN(C(N)=S)C(=O)C1N=Nc1c(Cl)cc([N+](=O)[O-])cc1Cl (configuration not stated)	HP1b binding inh inconclusive, G9a block 25µM, BAZ2B inh 40µM, JMJD2A Tudor inh 28µM, 12-LOX inh inconclusive, PLK1 PBD inh inconclusive
